# The full list was thinned out, with hits kept by preference.
# KDM5B inh – Primary screen for KDM5B Histone Demethylases FDH-coupled qHTS | 2.6% of 220,000 active | Lysine-specific demethylase 5B (Homo sapiens), Q9UGL1 | KDM5B demethylase, FDH-coupled NADH fluorescence (FDH is formaldehyde dehydrogenase) | AID 1347165, 2019 | Potency, µM (titrated, usually from 57.7 µM), most hits filed as inhibitors; active = well fitted inhibition curve with a large enough effect; note: 0% is about no effect; nearly all actives have a fitted effect of over 70% in size
# Target sequence (Q9UGL1 whole entry, looked up): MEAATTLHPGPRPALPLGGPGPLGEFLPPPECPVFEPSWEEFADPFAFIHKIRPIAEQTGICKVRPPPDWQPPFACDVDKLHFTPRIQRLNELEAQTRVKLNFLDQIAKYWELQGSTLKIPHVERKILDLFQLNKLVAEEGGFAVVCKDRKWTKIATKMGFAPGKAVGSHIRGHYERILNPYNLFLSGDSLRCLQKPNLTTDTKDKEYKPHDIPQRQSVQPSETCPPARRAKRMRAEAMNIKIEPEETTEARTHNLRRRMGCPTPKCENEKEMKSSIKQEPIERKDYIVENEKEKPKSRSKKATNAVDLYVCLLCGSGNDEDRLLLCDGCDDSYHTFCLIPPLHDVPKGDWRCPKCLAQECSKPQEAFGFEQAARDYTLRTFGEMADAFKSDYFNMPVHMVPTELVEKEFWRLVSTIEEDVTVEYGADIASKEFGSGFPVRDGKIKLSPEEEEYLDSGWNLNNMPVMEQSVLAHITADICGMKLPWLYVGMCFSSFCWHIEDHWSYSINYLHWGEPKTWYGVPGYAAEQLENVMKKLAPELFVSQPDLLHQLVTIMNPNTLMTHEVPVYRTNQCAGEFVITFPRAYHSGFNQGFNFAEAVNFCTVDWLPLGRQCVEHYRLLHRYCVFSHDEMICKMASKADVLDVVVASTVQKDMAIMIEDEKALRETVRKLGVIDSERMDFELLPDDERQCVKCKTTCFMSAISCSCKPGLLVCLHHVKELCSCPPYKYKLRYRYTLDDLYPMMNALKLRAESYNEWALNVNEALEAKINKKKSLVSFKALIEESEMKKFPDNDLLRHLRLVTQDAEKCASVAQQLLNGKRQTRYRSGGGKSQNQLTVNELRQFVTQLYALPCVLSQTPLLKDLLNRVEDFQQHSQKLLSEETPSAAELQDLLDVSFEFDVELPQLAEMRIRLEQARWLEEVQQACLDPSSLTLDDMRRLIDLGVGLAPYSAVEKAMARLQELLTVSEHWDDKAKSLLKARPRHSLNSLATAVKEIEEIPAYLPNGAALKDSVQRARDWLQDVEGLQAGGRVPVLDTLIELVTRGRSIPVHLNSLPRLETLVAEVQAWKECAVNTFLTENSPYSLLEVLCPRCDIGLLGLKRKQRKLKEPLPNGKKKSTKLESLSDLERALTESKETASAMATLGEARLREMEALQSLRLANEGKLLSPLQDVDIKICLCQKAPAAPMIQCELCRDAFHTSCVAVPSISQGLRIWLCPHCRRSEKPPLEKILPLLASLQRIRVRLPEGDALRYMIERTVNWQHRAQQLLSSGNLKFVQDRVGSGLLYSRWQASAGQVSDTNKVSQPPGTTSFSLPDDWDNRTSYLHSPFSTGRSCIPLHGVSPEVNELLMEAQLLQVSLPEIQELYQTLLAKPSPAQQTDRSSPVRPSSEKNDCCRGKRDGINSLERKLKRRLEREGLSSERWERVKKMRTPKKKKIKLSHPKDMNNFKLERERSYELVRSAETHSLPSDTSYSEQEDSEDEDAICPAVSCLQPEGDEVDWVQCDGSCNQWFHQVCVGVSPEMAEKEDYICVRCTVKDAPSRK
#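 KDM5BΔAP (200 nM final) in 50 mM HEPES pH 7.5, 0.01% Tween-20 was preincubated 10 min at RT with compound over a concentration range. Substrate mix (H3K4me3 12.5 µM, α-KG 25 µM, Fe²⁺, ascorbate, NAD⁺, FDH) was added, and NADH fluorescence change over 30 min gave dose-response curves.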
# * marks the source's active call; other numbers are inactive results; i = inactive. Potency is the fitted concentration of half-maximal effect.
SMILES,KDM5B inh
O=C(NCc1ccc2c(c1)OCO2)c1nc(-c2cc(Cl)cc(Cl)c2)c2ccccn12,14µM*
COc1ccc(N(Cc2cc(CN3CCOCC3)cs2)S(=O)(=O)c2ccccc2C)cc1,i
NC(=O)CO[C@@H]1CO[C@H]2[C@@H]1OC[C@@H]2NC(=O)Nc1cccc2ccccc12,28µM*
COc1ccc(-c2nonc2NC(=O)Cc2cccc3ccccc23)cc1,i
CCN(CC)c1cc(CCC(=O)NCCN(C)C2CCCCC2)ccn1,28µM*
O=C(Nc1ccccc1-n1cncn1)C1CCCCC1,i
Cc1nc(CNC(=O)N(C)Cc2ccc3c(c2)OCO3)cs1,i
CC(C)NC(=O)c1nc(C(C)(C)C)c2ccccn12,112µM*
O=C(Nc1ccccc1SC1CCCC1)C1CCCC1,i
NS(=O)(=O)c1ccc(N/N=C/c2cccc(O)c2)c([N+](=O)[O-])c1,i
Cc1ccc(-n2cccc2CC(=O)NC2CCCC2)cc1,i
Cc1oc(-c2ccccc2Cl)nc1CSc1nc2ccncc2[nH]1,i
CCCn1ncc(-c2nc(-c3ccncc3)no2)c1C,i
Cc1ccc(C(=O)N2CCC23Cc2ccccc2NC3=O)cc1 (stereo unspecified),i
CN1CCCCCCN(S(=O)(=O)c2cccs2)CCC1=O,i
CCOc1ccccc1-n1nnc2c(=O)n(Cc3nc(-c4ccc(OC)cc4OC)no3)cnc21,i
CCC1CSC(Nc2cccc(C)c2)=N1 (stereo unspecified),i
CCCOc1cccc(C(=O)Nc2nonc2CC)c1,i
CN1CC(=O)N(C2CCCNC2)Cc2c(NCCc3cccc(F)c3)ncnc21 (stereo unspecified),i
Cc1nc2scc(C)n2c1/C=C/c1cc(C(=O)O)c2ccccc2n1,i
CN(Cc1ccccc1)C(=O)/C=C/c1cccs1,i
O=C(Nc1ccc(F)c(Cl)c1)c1cc2n(n1)CC(c1ccc(Cl)cc1)OC2 (stereo unspecified),25µM*
O=[S+]([O-])(c1cccc(C(F)(F)F)c1)N1CCC2(CCN(Cc3cccs3)c3ccccc3O2)CC1,11µM*
C=CCNCc1ccc(-c2ccc(C(C)O)cc2)o1 (stereo unspecified),i
OCC1CN(c2ncccn2)CC12CCN(Cc1cc(Cl)ccc1F)CC2 (stereo unspecified),25µM*
SMILES,KDM5B inh
CCO[C@H]1CN(C(=O)c2nc3ccccc3[nH]c2=O)C[C@@H]1O,25µM*
CCc1nc2c(=O)n(CC(=O)N(CC)Cc3ccccc3)nc(C)c2s1,i
CN(Cc1cccn1C)C1CCCc2ccccc21 (stereo unspecified),i
Cc1cc(C2CCC2)nc(N2C[C@@H](C)[C@@](C)(O)C2)n1,28µM*
NC(=O)c1cccnc1N1CCC2(CCCN(Cc3ccccc3F)C2)C1 (stereo unspecified),i
COc1ccccc1-c1nc(C(=O)NCc2ccc3c(c2)OCO3)n2ccccc12,25µM*
COc1ccc(OCCNC(=O)c2cnc3ccccc3n2)cc1,i
Cc1ccc(Cc2sc(N)nc2C)cc1,i
Cc1nc(N2CCCCC2)n(CC(=O)Nc2cccc(Cl)c2C)c(=O)c1C,i
Cc1cc(SCC(=O)NC2CC2)nc2c(C)cccc12,i
CCOC(=O)CNC(=O)Cc1ccc(OC)cc1,i
O=C(OCc1ccc([N+](=O)[O-])cc1)C1(c2cccc(F)c2)CCCC1,i
C=CCN1CCCC(C(=O)OCC)C1 (stereo unspecified),i
Cc1ccc(NC(=O)COC(=O)C2(c3ccccc3F)CCCC2)c([N+](=O)[O-])c1,i
O=C(CSc1nc2cc(Cl)ccc2s1)NC1CCCC1,i
O=C1CC2(CCN(c3cncc(C(=O)N4CCCCC4)n3)C2)C(=O)N1 (stereo unspecified),28µM*
CCOc1ccccc1CNC(=O)CCn1ccc(C)n1,i
O=C(CN1CCN(C(=O)c2nn(-c3ccccc3)c(=O)c3ccccc23)CC1)N1CCOCC1,i
COC(=O)C(C)(C)NC(=O)CNC(=O)OCc1ccccc1,i
CN(C)c1cccc(C(=O)Nc2ncc(-c3cnn(C)c3)c3c2OCC3)c1,i
Cc1ccc(O)c(CN2CCCC(c3nc(CC(C)C)no3)C2)c1 (stereo unspecified),i
Cn1ccc(NC(=O)[C@@H]2C[C@@H](c3ccc(F)cc3)N(CCOc3ccccc3)C2)n1,i
CCOC(=O)c1nn(Cc2ccc(OC)cc2)c2c1CN(C(=O)c1cn3ccccc3n1)CC2,i
COc1ccc(-c2noc([C@@H]3CCCN3Cc3ccc(S(C)(=O)=O)cc3)n2)cn1,i
Cc1cccc(S(=O)(=O)Nc2cccn3nc(C4CCC4)nc23)c1,i
SMILES,KDM5B inh
O=C1NCCCCCN(C(=O)COc2ccccc2)[C@@H]2C[C@@H](C(=O)N3CCc4ccccc4C3)C[C@H]12,i
Cc1c(CNC(=O)c2ccc3nc(-c4ccc(F)cc4)cn3c2)cnn1C,28µM*
Cc1cc(C)cc(C(=O)C(C#N)C(=O)c2cccs2)c1 (stereo unspecified),i
O=c1c2ccccc2cnn1Cc1coc(-c2ccccc2)n1,i
O=C(Nc1ccc(-c2ccc(Cl)cc2)cc1)c1ccncc1,i
Cc1ccc(/C=C(\C#N)C(=O)NC2CCCC2)o1,i
COCCNC(=O)c1ccc2c(c1)N(C)C(CC(=O)NC1CCC1)CO2 (stereo unspecified),28µM*
COCC1CN(C(C)=O)CC12CCN(Cc1ccc(Cl)cc1F)CC2 (stereo unspecified),i
COC[C@@H]1CCCN1Cc1cc2ccc(C)cc2nc1-c1ccc(OC)cc1,22µM*
CCc1ccc(-c2nc(COC(=O)c3c(C)nsc3N)cs2)cc1,i
Cc1cc2ccccc2n1CC(=O)NC1CCN(CC(N)=O)CC1,i
Cc1cc(CSc2nnc(-c3cccnc3)n2Cc2ccccc2)no1,i
N#CCCN(CCC#N)c1ccncc1,i
O=C(CN1CCN(c2ccc(C(F)(F)F)cn2)CC1)NC1CC1,i
c1ccc(CN2CCNc3cnc(Nc4ccncn4)cc3C2)cc1,i
CCC(C)C(=O)NCCc1c[nH]c2ccc(C)cc12 (stereo unspecified),i
CCOC(=O)CN1C(C(C)=O)=C(OC(=O)CC)c2ccccc2S1(=O)=O,i
O=C(C1CCCN(c2nc3ncccc3o2)C1)N1CCCC1 (stereo unspecified),25µM*
CC(C)(C)OC(=O)N/N=C/c1c(Cl)cccc1Cl,i
Cc1cccc(-c2ccc3c(c2)C(=O)N2CC[C@H](NC(=O)CCC(=O)O)[C@H]2C(=O)N3)c1C,i
COc1cc(F)cc(-c2ncc3c(n2)OCCN(C)C3=O)c1,35µM*
O=C(O)CSCC(=O)N[C@H]1C[C@H]2C(=O)Nc3ccc(-c4cccs4)cc3C(=O)N2C1,28µM*
Cc1ccc(Nc2cc(C)nc(Nc3ccc(NC(=O)CC(C)C)cc3)n2)cc1,i
O=C(O)COCC(=O)N[C@H]1CCN2C(=O)c3ccc(Cl)cc3NC(=O)[C@H]12,i
COCCN(C)C[C@@H]1CN(C(=O)c2ccc(-c3ccco3)cc2)C[C@@H]1CO,32µM*

# Assay outcomes as filed in PubChem.
